The source of these data is PubChem BioAssay (NCATS).

Test [1] is described as follows: qHTS to identify inhibitors of the type 1 interferon - major histocompatibility complex class I in skeletal muscle: primary screen against the NCATS LOPAC collection (AID 1347405).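 Note: lytic HiBiT luminescence reporting HLA-B protein level.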 A digest of the protocol: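 Cells: C25cl48 human myoblasts, HiBiT-tagged HLA-B*08:01, stimulated with IFN-beta 4.0 ng/ml. Compounds are titrated 1:4.3 over 7 points from 46 uM final and incubated 24 hrs; endogenous MHC class I is quantified by HiBiT lytic luminescence.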
Background: Quantitative high-throughput screening tests each substance at several concentrations.

Test [2] in a line: qHTS for inhibitors of adenylyl cyclases using a fission yeast platform: a pilot screen against the NCATS LOPAC library (AID 1347410). A digest of the protocol:
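GFP from fbp1-GFP reporter, read by Acumen laser cytometry, indicates AC inhibition in fission yeast expressing AC9, GNAS and PDE4D2. Cells grown 18 h in the dark at 30C with compounds, final up to 57 uM.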

Test [3] can be described thus: Validation qHTS assay for inhibitors of Activation Induced Cytidine Deaminase (AID): UDG Counterscreen signal (AID 1347427). A digest of the protocol:
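Counterscreen read of UDG activity (2 U/mL, 4/3x) in the FRET deamination format with AID (1 uM, 4/3x), DJC20/DJC23 substrates (250 nM, 4x), 4 h at room temperature. NaOH stop, fluorescence at 560 ex/665 em.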

Test [4] concerns the target Single-stranded DNA cytosine deaminase (Homo sapiens) (UniProt Q9GZX7). Briefly: Validation qHTS assay for inhibitors of Activation Induced Cytidine Deaminase (AID): AID signal (AID 1347429). A digest of the protocol: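 In this coupled qHTS, AID deaminates a FRET-labelled ssDNA substrate in the presence of UDG over 4 hr at room temperature. Compounds span up to 114 uM final.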

Test [5] can be described thus: Primary qHTS for inhibitors of La Crosse Virus (LACV) - induced cell death in SH-SY5Y cells (AID 1508616).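 Note: top concentration of the series differs between compounds; higher means more rescue of cells from virus-induced death.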 The procedure, abridged:
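Readout was luminescence from ATPLite 1step added after a 6-day LACV infection (0.01 MOI) of SH-SY5Y cells that had received pin-transferred compound 24 hr after seeding.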

The target of test [6] is Calcium and integrin-binding protein 1 (Homo sapiens) (UniProt Q99828). Nature of the test: Validation qHTS for Identification of Calcium Integrin Binding protein 1 (CIB1) Competitor (AID 1508618). The procedure, abridged: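 Displacement of FITC-alphaIIb peptide (100 nM) from CIB1-GST (1 uM) is monitored by polarization in quantitative HTS format; buffer carries 5 mM CaCl2 and 125 mM NaCl at pH 7.4, incubations are at room temperature.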

A short description of test [7]: Primary qHTS for small molecule stabilizers of the endoplasmic reticulum resident proteome: Secreted ER Calcium Modulated Protein (SERCaMP) assay (AID 1508630). A digest of the protocol:
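GLuc-SERCaMP-expressing SH-SY5Y cells, pretreated 16 h with compound, are challenged with thapsigargin to empty ER calcium stores; after 4 h, coelenterazine is added directly to the medium and luminescence is imaged.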

Another test has as its target Papain (Carica papaya) (UniProt P00784). Briefly: Primary qHTS assay for inhibitors of the protease papain (AID 1645873).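 Note: papain turnover of Z-FR-AMC read as the AMC fluorescence gain over 10 min.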 Note: potency is the fitted concentration of half-maximal effect.

Unmarked numbers belong to inactive results. Results filed as inconclusive are left out. Activity calls are given as the source filed them. Calls come from the whole dose curve; as a rule, active = well fitted curve in the direction sought with a large enough effect; inconclusive = small, poorly fitted or top-dose-only effect, or another doubt; inactive = no such curve, though single readings can be large; an effect the other way counts as inactive or inconclusive.

Chain of Single-stranded DNA cytosine deaminase (Homo sapiens) (Q9GZX7 whole entry, looked up): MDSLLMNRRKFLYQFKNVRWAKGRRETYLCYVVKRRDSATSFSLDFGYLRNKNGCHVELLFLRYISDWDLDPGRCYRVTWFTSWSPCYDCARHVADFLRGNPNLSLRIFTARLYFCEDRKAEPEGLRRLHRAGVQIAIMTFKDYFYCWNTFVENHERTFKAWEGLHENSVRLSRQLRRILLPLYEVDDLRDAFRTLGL
Chain of Calcium and integrin-binding protein 1 (Homo sapiens) (Q99828 whole entry, looked up): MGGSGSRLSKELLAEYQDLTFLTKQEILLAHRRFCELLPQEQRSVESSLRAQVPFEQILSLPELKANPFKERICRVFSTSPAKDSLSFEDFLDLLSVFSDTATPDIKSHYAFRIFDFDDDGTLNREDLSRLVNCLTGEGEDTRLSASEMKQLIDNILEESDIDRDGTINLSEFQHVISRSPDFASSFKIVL
Chain of Papain (Carica papaya) (P00784 whole entry, looked up): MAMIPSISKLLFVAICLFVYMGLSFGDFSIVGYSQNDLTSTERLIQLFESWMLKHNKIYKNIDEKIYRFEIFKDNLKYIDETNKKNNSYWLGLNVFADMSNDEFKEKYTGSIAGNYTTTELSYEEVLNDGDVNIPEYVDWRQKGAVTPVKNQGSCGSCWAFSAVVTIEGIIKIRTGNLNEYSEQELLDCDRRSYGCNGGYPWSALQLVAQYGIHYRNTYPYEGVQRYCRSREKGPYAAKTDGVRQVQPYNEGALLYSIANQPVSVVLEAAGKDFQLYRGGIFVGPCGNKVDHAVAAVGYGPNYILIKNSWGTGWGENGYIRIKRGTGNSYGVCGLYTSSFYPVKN

As to `CSC(=N)N`, the Potency result in test [1], in test [3], in test [4], in test [5], in test [6] and in test [7] was “inactive” in each case. Moreover, in the test with Papain (Carica papaya), the Potency result is “inactive”. Moreover, in test [2], the result was inactive.
For `CC(=O)/C(C)=N/O`, the Potency entry in test [1], in test [3], in test [4], in test [5], in test [6] and in test [7] was “inactive” throughout. Moreover, the result in test [2] was inactive. In the test with Papain (Carica papaya), the Potency is 2 µM (active).
Take `CCN1C(=O)C=CC1=O`: the Potency result in test [1], in test [3], in test [4], in test [5], in test [6] and in test [7] was “inactive” in each case. The Potency entry with Papain (Carica papaya) is “inactive”. Also, the result in test [2] was inactive.
As to `CC(O)C(O)[C@H]1CNc2nc(N)[nH]c(=O)c2N1` (stereo partly drawn), the Potency result in test [1], in test [3], in test [4], in test [5], in test [6] and in test [7] was “inactive” throughout. For the same compound, the compound was called inactive in test [2]. Besides, the Potency with Papain (Carica papaya) was 25.1 µM (active).
`Cn1cc(C(=O)OCC2CCN(CCNS(C)(=O)=O)CC2)c2ccccc21`: the Potency entry in test [1], in test [3], in test [4], in test [5], in test [6] and in test [7] was “inactive” in each case. Besides, in the test with Papain (Carica papaya), the Potency entry is “inactive”. The compound was classed as inactive in test [2].
For the compound `CC(N)=O`, the Potency entry in test [1], in test [3], in test [4], in test [5], in test [6] and in test [7] was “inactive” each time. The Potency result in the test with Papain (Carica papaya) is “inactive”. Moreover, the outcome in test [2] was inactive.
In the case of `NCCCCN=C(N)N`, the Potency result in test [1], in test [3], in test [4], in test [5], in test [6] and in test [7] was “inactive” each time. In addition, the Potency entry with Papain (Carica papaya) was “inactive”. Further, the result in test [2] was inactive.
For `c1ccc(C(NCc2cccnc2)(c2ccccc2)c2ccccc2)cc1`, the Potency result in test [1], in test [3], in test [4], in test [5], in test [6] and in test [7] was “inactive” throughout. Also, the Potency result in the test with Papain (Carica papaya) is “inactive”. In test [2], the compound was called inactive.
As to `O=C(O)c1cccnc1C(=O)O`, the Potency result in test [1], in test [3], in test [4], in test [5], in test [6] and in test [7] was “inactive” throughout. In the test with Papain (Carica papaya), the Potency entry was “inactive”. The outcome in test [2] was inactive.
`Nc1ncnc2c1nc(Sc1ccc(Cl)cc1)n2[C@H]1OC2COP(=O)(O)O[C@@H]2C1O` (stereo partly drawn): the Potency entry in test [1], in test [3], in test [4], in test [5], in test [6] and in test [7] was “inactive” each time. In addition, in the test with Papain (Carica papaya), the Potency entry was “inactive”. The call in test [2] was inactive.
With `C=CCN1CCc2cc(O)c(O)cc2C(c2ccccc2)C1` (stereo not drawn), the Potency entry in test [1], in test [3], in test [4], in test [5], in test [6] and in test [7] was “inactive” throughout. Also, the Potency entry with Papain (Carica papaya) is “inactive”. For the same compound, the outcome in test [2] was inactive.
`N[C@@H](Cc1ccc(F)cc1)C(=O)O`: the Potency result in test [1], in test [3], in test [4], in test [5], in test [6] and in test [7] was “inactive” each time. Also, the Potency result with Papain (Carica papaya) is “inactive”. Also, the call in test [2] was inactive.
As for `CC(C)[C@@H]1CC[C@@H](C)C[C@@H]1P(=O)(c1ccccc1)c1ccccc1`, the Potency entry in test [1], in test [3], in test [4], in test [5], in test [6] and in test [7] was “inactive” in each case. Further, the Potency result in the test with Papain (Carica papaya) was “inactive”. Besides, in test [2], the call was inactive.
Take `C#CCn1c(=O)c2c(ncn2C)n(C)c1=O`: the Potency entry in test [1], in test [3], in test [4], in test [5], in test [6] and in test [7] was “inactive” throughout. The Potency result with Papain (Carica papaya) is “inactive”. Moreover, the outcome in test [2] was inactive.
As for `NCCCNCCCCNCCCN`, the Potency entry in test [1], in test [3], in test [4], in test [5], in test [6] and in test [7] was “inactive” in each case. Further, the Potency entry in the test with Papain (Carica papaya) was “inactive”. In addition, the outcome in test [2] was inactive.
For the compound `COc1ccc2c(c1)c(CC(=O)O)c(C)n2C(=O)c1ccccc1`, the Potency entry in test [1], in test [3], in test [4], in test [5], in test [6] and in test [7] was “inactive” each time. For the same compound, in the test with Papain (Carica papaya), the Potency entry is “inactive”. In addition, the outcome in test [2] was inactive.
As for `Cn1ccnc1`, the Potency entry in test [1], in test [3], in test [4], in test [5], in test [6] and in test [7] was “inactive” each time. Further, in the test with Papain (Carica papaya), the Potency entry was “inactive”. Also, the outcome in test [2] was inactive.
For the compound `O=C(O)C1=CCNCC1`, the Potency entry in test [1], in test [3], in test [4], in test [5], in test [6] and in test [7] was “inactive” each time. Besides, the Potency entry in the test with Papain (Carica papaya) was “inactive”. Moreover, in test [2], the result was inactive.
`Cc1nc(N=Nc2ccc(C(=O)O)cc2)c(COP(=O)(O)O)c(C=O)c1O`: the Potency entry in test [1], in test [3], in test [4], in test [5], in test [6] and in test [7] was “inactive” throughout. Further, the Potency entry in the test with Papain (Carica papaya) was “inactive”. In addition, the result in test [2] was inactive.
Take `CCCCOc1cc(CC2CNC(=O)N2)ccc1OC` (stereo not drawn): the Potency result in test [1], in test [3], in test [4], in test [5], in test [6] and in test [7] was “inactive” throughout. Also, the Potency entry with Papain (Carica papaya) was “inactive”. Besides, the compound was classed as inactive in test [2].
As for `CCCCC[C@H](CC(=O)NO)C(=O)N[C@H](C(=O)N1CCC[C@H]1CO)C(C)C`, the Potency result in test [1], in test [3], in test [4], in test [5], in test [6] and in test [7] was “inactive” each time. Besides, the Potency entry with Papain (Carica papaya) is “inactive”. In test [2], the compound was classed as inactive.
For the compound `COC(=O)C(N)Cc1ccc(Cl)cc1` (stereo not drawn), the Potency entry in test [1], in test [3], in test [4], in test [5], in test [6] and in test [7] was “inactive” in each case. Also, the Potency entry with Papain (Carica papaya) was “inactive”. The result in test [2] was inactive.
With `COc1cc(N)c(Cl)cc1C(=O)OCCN1CCCCC1`, the Potency result in test [1], in test [3], in test [4], in test [5], in test [6] and in test [7] was “inactive” throughout. Moreover, the Potency entry with Papain (Carica papaya) is “inactive”. Besides, the call in test [2] was inactive.
With `CNc1cc(NS(=O)(=O)c2ccc(N)cc2)nc(NC)n1`, the Potency result in test [1], in test [3], in test [4], in test [5], in test [6] and in test [7] was “inactive” each time. Also, the Potency result with Papain (Carica papaya) was “inactive”. The compound was classed as inactive in test [2].
`O=C(O)C1=CCCN(CCON=C(c2ccccc2)c2ccccc2)C1`: the Potency result in test [1], in test [3], in test [4], in test [5], in test [6] and in test [7] was “inactive” throughout. In the test with Papain (Carica papaya), the Potency entry was “inactive”. Also, the compound was called inactive in test [2].
For `CCCc1c(-c2ccc(O)cc2)nn(-c2ccc(O)cc2)c1-c1ccc(O)cc1`, the Potency result in test [1], in test [3], in test [4], in test [5], in test [6] and in test [7] was “inactive” in each case. Moreover, the Potency entry in the test with Papain (Carica papaya) is “inactive”. The compound was called inactive in test [2].
